Giardia killer: Giardia lamblia killing | Giardia lamblia trophozoite viability | activity change, % at 7.66 µM, hits read low | 0.15% of 340,000 active | AID 540267; in the data active = activity change below about -80%; inconclusive = between about -30% and that limit;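 note: parasites exposed to compound for two days anaerobically before the ATP read; % is set by controls: 0 for no effect and ±100 for the full control effect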
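Media and compound were dispensed first, then trophozoites at 100 cells/well; plates sat 48 hrs at 37 deg C without oxygen before ATP luminescence reagent was added and read after 15-30 min at room temperature.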
gsp agonist: agonists of gsp mutant (McCune-Albright syndrome); gsp mutant cells, cAMP HTRF, 30 min; Potency, µM (highest dose often 76.9 µM), for the others: top-dose activation (cAMP increase), actives largely listed as activators; 0.13% of 340,000 active; AID 624287; active = well fitted activation curve with a large enough effect; inconclusive = small, poorly fitted or top-dose-only effect, or another doubt; inactive = no such curve, though single readings can be large or run the other way; cell line not stated here;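 note: phosphodiesterase inhibitor Ro 20-1724 added with compounds to block cAMP breakdown; potency is the fitted concentration of half-maximal effect; nearly all actives have a fitted effect of over 60% in size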
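Cells in DMEM/10% FBS with G418 were pretreated with compounds in DMSO plus […] (300 uM stock) for 30 min at 37C. cAMP was measured by HTRF (cAMP-d2 plus anti-cAMP antibody-K) after 30 min at room temperature.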
RXFP1 antagonist: antagonists of human relaxin receptor RXFP1; Q9HBX9; AID 1259400; HEK293-RXFP1, relaxin-stimulated cAMP HTRF, 30 min; stronger effect = lower value; activity change, negative = inhibition, % at 57.5 µM; 0.59% of 350,000 active;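 active = activity change of -60% or lower, but not beyond a set lower limit; inconclusive = change between -60% and -40%, or beyond the set limit; inactive = change above -40%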; note: % is set by controls: 0 for no effect and ±100 for the full control effect
Target sequence (Q9HBX9 whole entry, looked up): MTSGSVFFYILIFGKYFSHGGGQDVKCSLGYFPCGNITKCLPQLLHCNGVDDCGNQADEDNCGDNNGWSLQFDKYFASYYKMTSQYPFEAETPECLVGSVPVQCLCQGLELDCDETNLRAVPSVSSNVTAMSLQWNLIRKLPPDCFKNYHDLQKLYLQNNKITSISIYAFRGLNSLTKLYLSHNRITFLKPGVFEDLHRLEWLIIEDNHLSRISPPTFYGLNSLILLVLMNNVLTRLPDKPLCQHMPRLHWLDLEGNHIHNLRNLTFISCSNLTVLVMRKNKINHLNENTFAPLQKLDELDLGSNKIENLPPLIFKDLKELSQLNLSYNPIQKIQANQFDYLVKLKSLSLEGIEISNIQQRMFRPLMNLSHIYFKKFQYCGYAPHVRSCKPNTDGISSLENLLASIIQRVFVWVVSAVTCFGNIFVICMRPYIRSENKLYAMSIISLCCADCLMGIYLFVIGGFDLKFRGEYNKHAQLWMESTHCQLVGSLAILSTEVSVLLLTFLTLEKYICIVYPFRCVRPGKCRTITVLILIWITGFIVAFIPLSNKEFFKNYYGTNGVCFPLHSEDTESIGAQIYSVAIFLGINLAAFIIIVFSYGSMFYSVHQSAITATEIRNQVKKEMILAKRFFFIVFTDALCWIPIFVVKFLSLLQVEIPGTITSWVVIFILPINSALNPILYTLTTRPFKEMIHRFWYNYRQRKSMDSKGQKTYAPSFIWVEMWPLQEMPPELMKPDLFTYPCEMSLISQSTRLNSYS
FBPA coupling cs: inhibits coupling enzyme system, counter-screen for aldolase hits; AID 2472; activity change, negative = inhibition, % at 58.2 µM, hits read low; coupling enzyme system counterscreen, AmpLite Red fluorescence; 0.67% of 290,000 active; in the data active = activity change below about -30%; note: % is set by controls: 0 for no effect and ±100 for the full control effect
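Counterscreen lacking aldolase: glyceraldehyde-3-phosphate coupling-enzyme reagent preincubated 10 min at RT with compound (at 57.5 uM final), then substrate/coupling system with AmpLite Red added; fluorescence read at 525/598 nm after 20 min RT.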
gsp antag: gsp mutant antagonism; gsp-mutant cells, cAMP HTRF, 30 min; Potency, µM (titrated, usually from 76.9 µM), for the others: at the highest dose activity change, negative = inhibition, usual class: inhibitors; 0.4% of 340,000 active; calls by dose curve; cell line not stated here;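 note: intracellular cAMP measured with PDE inhibitor Ro 20-1724 present during compound exposure; potency is the fitted concentration of half-maximal effect; % is set by controls: 0 for no effect and ±100 for the full control effect; nearly all actives have a fitted effect of over 65% in size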
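Measurement of cellular cAMP by homogeneous time-resolved fluorescence following a 30 min compound exposure at 37C. The PDE inhibitor […] was present throughout; the assay buffer was DPBS with 0.05% BSA and 0.005% Tween 20.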
RXFP1 ag: agonists of human relaxin receptor RXFP1 | Q9HBX9 | HEK293T-RXFP1 cAMP TR-FRET, 30 min; response scale: percent of porcine relaxin response, buffer zero | Potency, µM (doses to about 57.5 µM), inactives show top-dose activation, usual class: activators | 0.3% of 370,000 active | AID 2676; active = well fitted activation curve with a large enough effect; inconclusive = small, poorly fitted or top-dose-only effect; note: potency is the fitted concentration of half-maximal effect; % is set by controls: 0 for no effect and ±100 for the full control effect; nearly all actives have a fitted effect of over 60% in size
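HEK293T cells stably expressing RXFP1 were pretreated with the PDE4 inhibitor Ro 20174, exposed to compounds for 30 min at 37C, lysed, and cAMP was read by TR-FRET. Data normalized to buffer (basal) and 29 nM porcine relaxin (100%).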
Casp1 catalase: counter-screen for redox active human caspase-1 inhibitors with catalase | 30 tested, under 10 active | Potency, µM (titrated, usually from 57.5 µM), for the others: top-dose activity change, negative = inhibition, hits mostly inhibitors | AID 888 | caspase-1 Ac-WEHD-AFC fluorescence rate, catalase buffer | shares compounds with FBPA coupling cs
CASP1 inh CRC: blocks human caspase-1 activity in concentration-response; shares compounds with FBPA coupling cs; purified caspase-1, fluorogenic substrate cleavage; Potency, µM (doses to about 57.5 µM), without a hit: at the highest dose activity change, negative = inhibition, hits mostly inhibitors; 20% of 60 active
CASP7 inh CRC: blocks human caspase-7 activity in concentration-response; 60 tested, under 10 active; recombinant caspase-7, fluorogenic substrate cleavage; AID 897; shares compounds with FBPA coupling cs; Potency, µM (highest dose often 57.5 µM), for inactives: at the highest dose activity change, negative = inhibition, hits mostly inhibitors; active = well fitted inhibition curve with a large enough effect in the main read-out, with a control signal flat, not every such curve was filed as active; inconclusive = small, poorly fitted or top-dose-only effect, or a change in a side signal; inactive = no such curve, though single readings can be large or run the other way
Casp7 cysteine: caspase-7 inhibition with cysteine present; shares compounds with FBPA coupling cs; caspase-7 enzyme with cysteine, fluorogenic substrate, redox counterscreen; Potency, µM (highest dose often 57.5 µM), without a hit: at the top dose activity change, negative = inhibition, hits mostly inhibitors; 60 tested, under 10 active
CASP7 redox cat: inhibits caspase-7 in catalase buffer, redox counter-screen; shares compounds with FBPA coupling cs; Caspase-7 Ac-DEVD-AFC fluorescence rate, catalase buffer; Potency, µM (top dose mostly 57.5 µM), without a hit: top-dose activity, negative = inhibition, hits mostly inhibitors; 30 tested, under 10 active; AID 909
CASP1 redox cys: caspase-1 inhibition with cysteine present. shares compounds with FBPA coupling cs. recombinant caspase-1, fluorogenic substrate, cysteine buffer. Potency, µM (highest dose often 57.5 µM), for the others: at the top dose activity change, negative = inhibition, actives largely listed as inhibitors. 60 tested, under 10 active
The depositor's hits bear a star; ? = inconclusive; / = not tested or not shown; ! = not confirmed by another sample; [ ] = dose if it differs, or a comment. Shown are actives, neighbours in structure and some others; about 1.6% of the full set was active somewhere. Unless noted, calls come from the whole dose curve; as a rule, active = well fitted inhibition curve with a large enough effect in the main read-out, with a control signal flat; inconclusive = small, poorly fitted or top-dose-only effect, or a change in a side signal; inactive = no such curve, though single readings can be large or run the other way.

SMILES	Giardia killer	gsp agonist	RXFP1 antagonist	FBPA coupling cs	gsp antag	RXFP1 ag	others
CC(=O)Nc1cc(OC(C)=O)c2nonc2c1OC(C)=O	15.8	-6.4%	-0.4	-76.8*	7.7%	-0.4%	Casp1 catalase=-25.1%;CASP1 inh CRC=-63.3%;CASP7 inh CRC=-31.9%;Casp7 cysteine=-12.9%;CASP7 redox cat=1.2%;CASP1 redox cys=?
Nc1c(C(=O)O)sc2nc(-c3ccccc3)c3c(c12)CCCC3	-12.5	?	1.9	12.1	-3.9%	2.6%
COc1ccc(-c2cn(-c3ccc(C)cc3)c(S(=O)(=O)CC(=O)Nc3ccccc3)n2)cc1	/	/	/	/	/	-1.1%
CCN(CC(=O)NCc1ccc(F)cc1)Cc1nc2ccccc2c(=O)[nH]1	-6.1	-15.1%	-9.0	0.1	1.5%	2.9%
COc1ccc2c3n([n+]([O-])c2c1)CCN=C3c1ccc(C)cc1	-90.5*	/	/	/	3.2%	-1.1%
N#CC1=C2SCN(Cc3ccccc3)CN2C(=O)CC1c1cccs1 (stereo not given)	9.2	?	7.4	-39.8*	6.0%	25.1µM*	Casp1 catalase=-4.1%;CASP1 inh CRC=-4.7%;CASP7 inh CRC=-1.0%;Casp7 cysteine=1.0%;CASP7 redox cat=-7.5%;CASP1 redox cys=-1.9%
Cc1cc(C(=O)OCC(N)=O)c(C)n1-c1ccccc1	2.5	-4.0%[15.4 µM]	?	3.6	5.5%	-2.7%
COc1ccc(S(=O)(=O)Nc2ccc(O)c3ccccc23)cc1	15.9	26.8%	-3.4	-2.8	-6.4%	-1.1%	Casp1 catalase=-2.3%;CASP1 inh CRC=-3.8%;CASP7 inh CRC=-4.2%;Casp7 cysteine=-0.2%;CASP7 redox cat=-9.0%;CASP1 redox cys=4.2%
CC(=O)Nc1ccc(C(=O)c2ccccc2)cc1	2.8	24.5%	-11.0	1.9	?	0.1%
O=C(Nc1ccc(C(=O)N2CCOCC2)cc1)c1ccccc1	-1.9	/	/	/	4.2%	/
Cc1ccc(C(=O)NCC(=O)NNC(=O)CN(C)S(=O)(=O)c2ccc(Cl)cc2)s1	-12.7	9.7%[15.4 µM]	-3.5	/	11.5%	0.6%
COC(=O)CCCC1=CC2=C(c3ccccc3)C(=O)C(C)(OC(=O)C3CCCC3)C(=O)C2=CN1Cc1ccccc1 (stereo not given)	/	/	/	-3.5	/	/
O=[N+]([O-])C(/C=C(/Cl)[N+](=O)[O-])=C(N1CCCCC1)N1CCCCC1	-93.7*	5.5%[15.4 µM]	1.0	0.0	-8.0%	-1.2%
CCCN1CNc2c(c(=O)[nH]c(=S)n2CCc2ccc(Cl)cc2Cl)C1	-12.4	/	/	/	/	/
CCC(C=C[C@@H]1OC(=O)C=C[C@H]1C)=C[C@H](C)CC=CC(C)=C[C@@H](C)C(=O)[C@@H](C)[C@H](O)[C@@H](C)CC(C)=CC(=O)O	/	/	/	-59.1*	/	/
COc1ccc(Oc2cn[nH]c2-c2ccc(O)cc2O)cc1	-3.1	-33.1%	13.2	1.3	6.8%	0.9%
O=S(=O)(Nc1cccc2cccnc12)c1ccccc1	3.7	-6.4%[15.4 µM]	-20.2	-39.1*!	-4.2%	-0.6%
O=C1NCCCC2c3cc(O)c4ccccc4c3OC12N1CCCCC1 (stereo not given)	/	/	/	-57.1*	/	2.0%	Casp1 catalase=-24.8%;CASP1 inh CRC=-67.0%;CASP7 inh CRC=-31.1%;Casp7 cysteine=-13.7%;CASP7 redox cat=-3.3%;CASP1 redox cys=-19.4%
CCOC(=O)OCC1C=C[C@H](c2cc(-c3ccccc3)ccc2O)C(c2ccc(C(C)=O)cc2)O1 (stereo not given in full)	/	/	/	-6.0	/	/
COc1ccc(C2CC(=O)N3CN(c4ccccc4F)CSC3=C2C#N)cc1OC (stereo not given)	-2.4	?	-6.2	-14.1	-7.0%	1.0%	Casp1 catalase=2.5%;CASP1 inh CRC=-13.0%;CASP7 inh CRC=-7.9%;Casp7 cysteine=-10.3%;CASP7 redox cat=6.7%;CASP1 redox cys=-2.7%
Cc1cc(C(=O)Nc2ccc(Cl)cc2)c2ccccc2n1	-12.9	-25.4%	7.2	-2.5	2.4%	-4.0%
COc1cccc(Cn2cccc(NC(=O)NC3CCCCC3)c2=O)c1	-14.5	-6.0%	-3.3	-20.6	12.7%	1.9%	Casp1 catalase=0.1%;CASP1 inh CRC=-20.7%;CASP7 inh CRC=-9.3%;Casp7 cysteine=-10.8%;CASP7 redox cat=4.7%;CASP1 redox cys=1.8%
Cn1nc(-c2ccncc2)nc2c(=O)n(C)c(=O)nc1-2	-88.0*	/	/	/	/	/
C=CCN1C=C2C(=O)C(C)(OC(=O)CCC(=O)OC)C(=O)C(Br)=C2C=C1c1ccc(OC)cc1 (stereo not given)	6.8	/	/	-41.0*!	-22.4%	0.0%
O=C(Nc1ccc2c(c1)OCO2)[C@@H]1[C@@H]2C(=O)N(C3CCCCC3)C(=O)[C@@H]2C2c3ccccc3C=CN21 (stereo not given in full)	/	/	/	-35.1*	/	-0.2%	Casp1 catalase=-3.5%;CASP1 inh CRC=-24.5%;CASP7 inh CRC=-16.3%;Casp7 cysteine=-16.1%;CASP7 redox cat=6.5%;CASP1 redox cys=-3.2%
SMILES	Giardia killer	gsp agonist	RXFP1 antagonist	FBPA coupling cs	gsp antag	RXFP1 ag	others
COc1ccc(C(C)=O)cc1CSc1nnc(-c2ccc(Cl)cc2)n1-c1ccccc1	-1.8	-36.9%	8.0	3.5	-29.8%	-0.8%
COc1cc(=O)[nH]c(SCc2c(F)c(F)c(F)c(F)c2F)n1	14.1	-28.7%	-8.9	10.8	-8.4%	0.4%	CASP1 inh CRC=-4.7%;CASP7 inh CRC=-3.7%;Casp7 cysteine=-6.8%;CASP1 redox cys=5.4%
Cc1cc(C)cc(C(=O)N(C)[C@H](Cc2ccc(-c3ccccc3)cc2)C(=O)N[C@@H](Cc2c[nH]c3ccccc23)C(=O)O)c1	/	/	/	-0.3	/	/	CASP1 inh CRC=?;CASP7 inh CRC=15.8µM*;Casp7 cysteine=15.8µM*;CASP1 redox cys=?
CC1(C)C(=O)NC2=C1C(=O)C(=O)c1ccccc12	/	/	/	-75.6*	/	/	CASP1 inh CRC=3.98µM*;CASP7 inh CRC=?;Casp7 cysteine=-17.6%;CASP1 redox cys=-2.4%
Cc1ccc(NC(=O)c2nc(S(=O)(=O)Cc3ccccc3)ncc2Cl)cc1	-1.9	-0.5%[15.4 µM]	-84.7*	1.4	-12.1%	1.4%
Cc1nc2ccc(NC(=S)NCCCO)cc2nc1C	0.7	16.4%	-3.6	-30.5*	-1.6%	5.3%

Bioassay records (PubChem)
